Source: PubChem BioAssay AID493168 (National Center for Advancing Translational Sciences (NCATS), 2011)
Records with an inconclusive call do not appear. Active and inactive are the calls of the source. Calls follow the shape of the dose curve; as a rule, active = well fitted inhibition curve with a large enough effect; inconclusive = small, poorly fitted or top-dose-only effect, or effect the other way; inactive = flat fitted curve, though single readings scatter.

Target: Ubiquitin carboxyl-terminal hydrolase 2 (Homo sapiens) (UniProt O75604)
Sequence (O75604 whole entry, looked up): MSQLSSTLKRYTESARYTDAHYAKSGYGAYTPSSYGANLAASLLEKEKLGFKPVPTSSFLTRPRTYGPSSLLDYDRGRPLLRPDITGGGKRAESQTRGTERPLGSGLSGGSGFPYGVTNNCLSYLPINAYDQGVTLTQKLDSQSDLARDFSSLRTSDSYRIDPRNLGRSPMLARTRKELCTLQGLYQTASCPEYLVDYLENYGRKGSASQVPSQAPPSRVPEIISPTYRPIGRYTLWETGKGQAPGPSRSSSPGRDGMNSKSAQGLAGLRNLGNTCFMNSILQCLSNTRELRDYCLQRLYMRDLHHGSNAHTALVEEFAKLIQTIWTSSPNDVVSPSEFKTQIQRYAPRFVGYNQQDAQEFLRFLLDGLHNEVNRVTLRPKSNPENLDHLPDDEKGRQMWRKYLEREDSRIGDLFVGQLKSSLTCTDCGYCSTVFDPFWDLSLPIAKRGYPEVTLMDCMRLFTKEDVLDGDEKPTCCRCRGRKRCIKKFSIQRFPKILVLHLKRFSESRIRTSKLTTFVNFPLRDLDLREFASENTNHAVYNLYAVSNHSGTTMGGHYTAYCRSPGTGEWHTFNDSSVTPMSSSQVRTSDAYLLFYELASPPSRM
Assay: Confirmation Assay for Inhibitors of Ubiquitin-specific Protease USP2a Using CHOP2 as the Reporter; also: nearly all actives have a fitted effect of over 55% in size;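 as to activity change, negative = inhibition: plate controls were DMSO wells for no effect and full inhibition by NEM control for full effect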
Conditions: USP2 core, Ub-CHOP2 coupled reporter fluorescence; series mostly up to 38.3 µM; activity change, negative = inhibition: at the top concentration
In short: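 USP2 core (10 nM final) was preincubated with compound for 30 min at RT in Tris-HCl pH 8.0, CaCl2, beta-mercaptoethanol, CHAPS. Ub-CHOP2 and reporter substrate (25 nM final each) were added, and fluorescence (Ex 485/Em 531 nm) was read after 60 min.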
Potency is read from the fitted curve at half-maximal effect.

Structure (SMILES)	activity change, negative = inhibition	Potency
Cc1ccc(Nc2cc(C)nc(NCc3ccccc3)n2)cc1	-2.23% (inactive)	
O=C1/C(=C/C=C/c2ccco2)SC(=S)N1NS(=O)(=O)c1ccccc1		8.26 µM (active)
O=C(Nc1ncccc1Cl)c1cccc(F)c1	1.04% (inactive)	
COc1ccc(NC(=S)NC(=O)/C=C/c2ccco2)cc1	4.1% (inactive)	
CC1=NN(C(=O)c2csc(C)c2C)C(O)(C(F)(F)F)C1 (stereo not given)	7.72% (inactive)	
Cc1ccc(S(=O)(=O)N2[C@@H](c3ccc(C(C)(C)C)cc3)C(C(=O)O)=CC[C@H]2c2ccc(C(C)C)cc2)cc1		9.27 µM (active)
CC(=O)N1c2c(cc(Br)cc2S(=O)(=O)NCc2cccnc2)CC1C (stereo not given)	2.31% (inactive)	
CC1CCCC(N2CCN(C(=O)c3cccc(F)c3)CC2)C1 (stereo not given)	-0.437% (inactive)	
O/N=C/c1ccccc1OCc1ccccc1F	3.9% (inactive)	
COc1cccc(-c2csc3nnc(SCC(=O)NCc4cccs4)n23)c1	-0.609% (inactive)	
CC(=O)c1ccc2c(c1)C1C=CCC1C(C(=O)O)N2 (stereo not given)		11.7 µM (active)
CN(c1cccc(NC(=O)Nc2cccc(Cl)c2)c1)S(C)(=O)=O	0.956% (inactive)	
C=CCn1c(NCc2cc(C)ccc2O)nc2ccccc21	0.219% (inactive)	
O=C1Nc2ccc(S(=O)(=O)N3CCCCCC3)c3cccc1c23	-0.6% (inactive)	
CCOC(=O)C1CCCN(C(=O)c2cc(-c3ccco3)nc3ccccc23)C1 (stereo not given)		18.5 µM (active)
C(=N\N(c1ccccc1)c1ccccc1)/c1ccccn1	3.64% (inactive)	
O=C(O)CCn1c(C2CCCCC2)nc2ccccc21	-3.24% (inactive)	
CC(C)OCCCNC(=O)c1c(N)n(/N=C/c2ccccn2)c2nc3ccccc3nc12	-0.772% (inactive)	
COc1ccc(-c2csc(N3CCN(C(=O)c4ccco4)CC3)n2)cc1	-3.7% (inactive)	
Cc1ccc(-c2ccc(CCC(=O)O)n2NC(=O)c2cccs2)cc1	-2.31% (inactive)	
CC[C@]12c3[nH]c4cc(-c5ccco5)ccc4c3CCN1C(=O)[C@@H](CC(=O)NC/C=C(\C)CCC=C(C)C)C[C@@H]2C(=O)N1CCN(C(=O)C2CC2)CC1	-2.16% (inactive)	
CN1CCN(S(=O)(=O)c2ccc(N3CCN(S(=O)(=O)/C=C/c4ccccc4)CC3)nc2)CC1	-0.101% (inactive)	
CCN1C(=O)C(NC(C)=O)c2cc(OC)ccc21 (stereo not given)	1.61% (inactive)	
O=C(c1ccccc1)c1ccc2nc(-c3ccco3)c(-c3ccco3)nc2c1	-1.57% (inactive)	
CCCc1cc(=O)oc2cc(C)c(CN3CCCC3)c(O)c12	-1.5% (inactive)	
